Compound activity from PubChem.
LDHA inh: LDHA (human) enzyme inhibition | 480,000 tested, 0.15% active | purified LDHA, NADH/diaphorase-resazurin fluorescence; stronger effect = lower value | activity change, % (values are at about 110 or 230 µM) | P00338 | AID 1347041; in the data active = activity change below about -30%; inconclusive = mostly about -25% to -30%;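 note: plate controls were DMSO wells for no effect and wells without enzyme for full effect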
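Human LDH5 at 2 nM final in Tris HCl pH 7.4 with 0.06 mM NADH and 0.2 mM pyruvate, reacted 5 minutes at room temperature. Remaining NADH coupled via diaphorase/resazurin; resorufin fluorescence read at 0 and 20 minutes, normalized to enzyme-free and DMSO wells.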
aSyn yeast inh: inhibitors of alpha-synuclein toxicity in yeast; Yeast expressing alpha-synuclein, growth rescue, BacTiter-Glo, 24 h; Potency, µM (top dose mostly 46.1 µM), without a hit: top-dose growth rescue (activation), hits mostly activators; 370,000 tested, 0.14% active; note: potency is the fitted concentration of half-maximal effect; % of control where 0% means no effect; nearly all actives have a fitted effect of over 65% in size
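Readout is rescue of growth in alpha-synuclein-expressing yeast, so inhibitors of toxicity appear as activators. Growth after 24 hr at 30 deg C in galactose medium is quantified by luminescence.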
PTHR1 ag: PTHR1 (human) receptor agonism; HEK293 GP2 PTHR1 cells, GloSensor cAMP luminescence, 1 h; Potency, µM (series often up to 115 µM), for inactives: top-dose activation, most hits filed as activators; AID 743266; 410,000 tested, 0.075% active; Q03431; note: potency is the fitted concentration of half-maximal effect; nearly all actives have a fitted effect of over 55% in size
Target sequence (Q03431 whole entry, looked up): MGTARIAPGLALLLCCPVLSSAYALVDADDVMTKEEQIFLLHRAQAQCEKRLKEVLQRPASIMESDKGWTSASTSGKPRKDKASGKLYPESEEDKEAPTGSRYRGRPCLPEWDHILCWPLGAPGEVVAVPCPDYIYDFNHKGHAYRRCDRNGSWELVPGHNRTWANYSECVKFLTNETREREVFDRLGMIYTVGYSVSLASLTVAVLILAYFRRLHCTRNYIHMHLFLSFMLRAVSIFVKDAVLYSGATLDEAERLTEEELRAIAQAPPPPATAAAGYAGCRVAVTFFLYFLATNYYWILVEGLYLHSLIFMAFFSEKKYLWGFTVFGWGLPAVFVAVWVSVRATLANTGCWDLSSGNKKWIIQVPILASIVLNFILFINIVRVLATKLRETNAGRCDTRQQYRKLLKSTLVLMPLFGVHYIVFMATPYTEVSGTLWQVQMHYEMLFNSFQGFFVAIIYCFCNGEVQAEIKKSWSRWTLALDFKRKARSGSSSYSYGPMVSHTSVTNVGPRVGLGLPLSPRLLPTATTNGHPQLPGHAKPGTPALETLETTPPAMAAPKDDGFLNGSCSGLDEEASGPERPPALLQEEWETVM
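HEK-293-derived GP2 cells expressing PTHR1 and a GloSensor cAMP reporter, 3,000/well, plated overnight, given luciferin plus IBMX (each 0.5 mM as added) for 1 h at 37 °C, then compound for 1 h at 37 °C. Luminescence was read after 15 min at room temperature.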
Abeta yeast res: compounds reversing amyloid beta toxicity in yeast. Potency, µM (titrated, usually from 46.1 µM), most hits filed as activators. 410,000 tested, 0.063% active. yeast expressing A-beta42, growth rescue, OD600, 48 h; response scale: 0% DMSO, 100% iron-clioquinol control. AID 1347071; note: potency is the fitted concentration of half-maximal effect; nearly all actives have a fitted effect of over 55% in size
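Yeast A-beta toxicity model in growth medium with pinned compounds, 48 h at 30 C; growth read as absorbance at 600 nm. Normalized to FeCl3/clioquinol equimolar mix (positive) and DMSO (negative).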
TDP43 rescue: TDP-43 toxicity inhibition in yeast; 410,000 tested, 1.8% active; AID 652104; Potency, µM (titrated, usually from 46.1 µM), inactives show at the top dose growth rescue (activation), actives largely listed as activators; TDP-43 expressing yeast growth rescue, BacTiter-Glo, 24 h; note: potency is the fitted concentration of half-maximal effect; % of control where 0% means no effect; nearly all actives have a fitted effect of over 50% in size
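Galactose-induced TDP-43 yeast, OD600=0.02, compound pinned; 24 hr, 30 deg C; BacTiter-Glo luminescence for growth. Inhibitors of TDP-43 toxicity read as activators.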
FUS yeast rescue: rescues growth of FUS-expressing yeast; S. cerevisiae FUS-expressing, growth rescue, OD600, 24 h; Potency, µM (titrated, usually from 76.6 µM), usual class: activators; 390,000 tested, 0.24% active;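 note: potency is the fitted concentration of half-maximal effect; plate controls were DMSO vehicle for no effect and reference control for full effect; nearly all actives have a fitted effect of over 55% in size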
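Steps: raffinose overnight preculture; dilution to OD 0.005 in 2% galactose minimal medium; compound addition (concentration series); 24hr at 30C, 99% humidity; absorbance read at 600 nm.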
* marks the source's active call; other numbers are inactive results; ! = not confirmed by another sample; [ ] = dose if it differs, or a comment. Shown are actives, neighbours in structure and some others; about 1.9% of the full set was active somewhere. Unless noted, calls come from the whole dose curve; as a rule, active = well fitted curve in the direction sought with a large enough effect; inconclusive = small, poorly fitted or top-dose-only effect, or another doubt; inactive = no such curve, though single readings can be large; an effect the other way counts as inactive or inconclusive.

How did CCOC(=O)/C(C#N)=C1/SC(C)C(=O)N1c1ccc(Br)cc1 (stereo not given) do in these assays?
LDHA inh: -1; aSyn yeast inh: 0%; PTHR1 ag: -1%[57.5 µM]; Abeta yeast res: inactive; TDP43 rescue: 0%; FUS yeast rescue: 22µM*

Results for CC(C)c1ccc(NC(=O)COC(=O)[C@@H]2CCCN2C(=O)c2cccs2)cc1 ?
LDHA inh: 2; aSyn yeast inh: 11%; PTHR1 ag: -33%; Abeta yeast res: inactive; TDP43 rescue: 35µM*; FUS yeast rescue: inconclusive

What do the screens show for `COc1ccc(C(=O)C=Cc2ccc3c(c2)OCO3)cc1OC`?
LDHA inh: -2; aSyn yeast inh: -1%; PTHR1 ag: -48%; Abeta yeast res: inactive; TDP43 rescue: 14µM*; FUS yeast rescue: inactive

Results for C[C@H]1CN([C@@H](C)CO)S(=O)(=O)c2ccc(/C=C/c3ccccc3)cc2O[C@H]1CN(C)C(=O)NC1CCCCC1 ?
LDHA inh: 1; aSyn yeast inh: 7%; PTHR1 ag: -27%; Abeta yeast res: inactive; TDP43 rescue: 18%; FUS yeast rescue: 11µM*

What do the screens show for `COc1ccc(Nc2cc(C)nc3nc(-c4ccccc4C)nn23)c(OC)c1`?
LDHA inh: -10

What do the screens show for `Cc1cnc2c(S(=O)(=O)NC3CCCCNC3=O)cccc2c1` (stereo not given)?
LDHA inh: 5

What do the screens show for `ClCc1nc2ccccc2c2ccccc12`?
LDHA inh: -7; aSyn yeast inh: -1%; PTHR1 ag: -1%; Abeta yeast res: inactive; TDP43 rescue: 14µM*; FUS yeast rescue: inactive

What do the screens show for `CCCn1nc(C(=O)N2CCCCCC2)c2ccccc2c1=O`?
LDHA inh: -14

What do the screens show for `COc1ccc(CCn2c(N)c(C(=O)NCc3ccco3)c3nc4ccccc4nc32)cc1`?
LDHA inh: -5; aSyn yeast inh: 21%; PTHR1 ag: inactive; Abeta yeast res: inactive; TDP43 rescue: 18%

How did Cc1c(C(=O)Nc2nccs2)nnn1-c1cccc(C(F)(F)F)c1 do in these assays?
LDHA inh: 0

How did CC(C)CCNC(=O)CCCOc1ccccc1 do in these assays?
LDHA inh: 2; aSyn yeast inh: -2%; PTHR1 ag: inactive; Abeta yeast res: inactive; TDP43 rescue: 9%; FUS yeast rescue: inactive

Results for CC(=O)c1c(C)oc2ccc(N(C(=O)c3ccncc3)S(=O)(=O)c3ccc(F)cc3C)cc12 ?
LDHA inh: 4; PTHR1 ag: -92%; Abeta yeast res: inactive; TDP43 rescue: 20µM*; FUS yeast rescue: inconclusive

Results for COc1ccccc1C1(CNC(=O)c2cccc(F)c2)CCOCC1 ?
LDHA inh: -7

How did c1ccc(-c2ccc(OCCOCCn3cncn3)cc2)cc1 do in these assays?
LDHA inh: inconclusive; aSyn yeast inh: 0%; PTHR1 ag: -2%[57.5 µM]; Abeta yeast res: inactive; TDP43 rescue: 14µM*; FUS yeast rescue: inactive

Results for O=C1CC(c2ccccc2)CC2=C1C=Nc1ccccc1N2 (stereo not given) ?
LDHA inh: -1; aSyn yeast inh: 1%; PTHR1 ag: -7%; Abeta yeast res: inactive; TDP43 rescue: 0%; FUS yeast rescue: inactive

Results for O=[N+]([O-])c1ccc(NC(=S)N2CCc3ccccc3C2)cc1 ?
LDHA inh: -1; aSyn yeast inh: inconclusive; PTHR1 ag: -39%; Abeta yeast res: inactive; TDP43 rescue: 25µM*

How did COCOCCn1cc(CN2CCS(=O)(=O)N(Cc3ccc(-c4ccc(Cl)c(Cl)c4)cc3)C(C(C)C)C2=O)nn1 (stereo not given) do in these assays?
LDHA inh: -17; aSyn yeast inh: inconclusive; PTHR1 ag: -39%; Abeta yeast res: inactive; TDP43 rescue: 35µM*; FUS yeast rescue: inconclusive

How did Cc1cccc(Oc2ccc(S(=O)(=O)N3CCCCC3)cc2NC(=O)C2=COCCO2)c1 do in these assays?
LDHA inh: 1; aSyn yeast inh: -6%; PTHR1 ag: -7%; Abeta yeast res: inactive; TDP43 rescue: -20%; FUS yeast rescue: 28µM*

Results for O=[N+]([O-])c1ccc(OCc2cnc(Cl)s2)c([N+](=O)[O-])c1 ?
LDHA inh: 2; aSyn yeast inh: 3%; PTHR1 ag: -31%; Abeta yeast res: inactive; TDP43 rescue: 11µM*; FUS yeast rescue: inactive

What do the screens show for `COc1cccc(NC(=O)c2csc3c2CCCC3)c1`?
LDHA inh: -2; aSyn yeast inh: -7%; PTHR1 ag: inactive; Abeta yeast res: inactive; TDP43 rescue: 18µM*; FUS yeast rescue: inactive

How did Oc1ccccc1N1CCN(c2ncnc3scc(-c4ccc(F)cc4)c23)CC1 do in these assays?
LDHA inh: 7; aSyn yeast inh: 16%; PTHR1 ag: -13%; Abeta yeast res: inactive; TDP43 rescue: 22µM*; FUS yeast rescue: inconclusive

What do the screens show for `CCCCNC(=S)N/N=C1\CC2CC=CC12` (stereo not given)?
LDHA inh: -2

Results for COc1ccc(CN2CCCCCC2c2cccs2)c(OC)c1 (stereo not given) ?
LDHA inh: -2

What do the screens show for `COc1cccc(NC(=O)c2cnsn2)c1`?
LDHA inh: 0; PTHR1 ag: inactive; Abeta yeast res: inactive; TDP43 rescue: 13µM*; FUS yeast rescue: inactive

Results for Cc1cc(C)c(C)c(S(=O)(=O)N2CCN(C(=S)NCC3CCCO3)CC2)c1C (stereo not given) ?
LDHA inh: -2; aSyn yeast inh: 22%; PTHR1 ag: -8%; Abeta yeast res: inconclusive; TDP43 rescue: 22µM*; FUS yeast rescue: inconclusive

How did O=C(c1cc(-c2cccs2)on1)N1CCCC1c1cccc(F)c1 (stereo not given) do in these assays?
LDHA inh: -1

How did CCn1c(SCC(=O)c2ccc(O)c(O)c2)nnc1-c1ccccc1 do in these assays?
LDHA inh: 10; aSyn yeast inh: -1%; PTHR1 ag: -9%[57.5 µM]; Abeta yeast res: inactive; TDP43 rescue: 5%; FUS yeast rescue: inactive
